PubChem BioAssay (NCATS)
Inconclusive results are not listed. Calls of active or inactive are those of the source. Calls follow the shape of the dose curve; as a rule, active = well fitted curve in the direction sought with a large enough effect; inconclusive = small, poorly fitted or top-dose-only effect, or another doubt; inactive = no such curve, though single readings can be large; an effect the other way counts as inactive or inconclusive.

Assays:
[1] = Cell Viability - LYMP2-004 (AID 966); also: nearly all actives have a fitted effect of over 65% in size
Procedure, shortened: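 qHTS cytotoxicity: human lymphoblastoid line, 24 hr compound treatment, 37 C, complete medium. Viability read as cellular ATP via luciferase luminescence; tetraoctylammonium bromide served as positive control.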

[2] = Cell Viability - LYMP2-005 (AID 967); also: series mostly up to about 92 µM
Procedure, shortened: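 Acute cytotoxicity is scored as a concentration-dependent drop in intracellular ATP in human lymphoblastoid LYMP2-005 cells after 24 h compound treatment. ATP is quantified by luciferase luminescence, and AC50 is derived by Hill-equation modelling.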

[3] = Cell Viability - LYMP2-009 (AID 968); also: series mostly up to about 92 µM; nearly all actives have a fitted effect of over 55% in size
[4] = Cell Viability - LYMP2-011 (AID 969); also: nearly all actives have a fitted effect of over 60% in size
Procedure, shortened: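 In this qHTS cytotoxicity format, compounds are tested across concentrations on human lymphoblastoid cells in complete medium for 24 hours at 37 C. Viability is taken as cellular ATP measured by luciferase luminescence.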

[5] = Cell Viability - LYMP2-013 (AID 970); also: series mostly up to about 92 µM; nearly all actives have a fitted effect of over 55% in size
Procedure, shortened: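 Cytotoxicity is scored as a concentration-dependent drop in intracellular ATP in human lymphoblastoid cells after 24 hr compound exposure at 37 C. ATP is quantified by luciferase luminescence, and AC50 values come from Hill-equation modeling.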

[6] = Cell Viability - LYMP2-015 (AID 971); also: nearly all actives have a fitted effect of over 55% in size
Procedure, shortened: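 Cells are seeded at 2500 per well and incubated 5 hr at 37 C. Compounds are added across a concentration series for 24 hr at 37 C. CellTiter-Glo is added, and luminescence is read after 30 min at room temperature.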

[7] = Cell Viability - LYMP2-017 (AID 972); also: series mostly up to about 92 µM; nearly all actives have a fitted effect of over 55% in size
Procedure, shortened: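 Cytotoxicity is scored as a concentration-dependent drop in cellular ATP in a human lymphoblastoid line after 24 hr treatment at 37 C. Values are AC50s from Hill-equation modelling.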

[8] = Cell Viability - LYMP2-019 (AID 973); also: nearly all actives have a fitted effect of over 55% in size
Procedure, shortened: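 Cytotoxicity is scored as a concentration-dependent drop in cellular ATP after cells (2500/well) receive compound for 24 hr at 37 C. Tetraoctylammonium bromide serves as positive control.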

[9] = Cell Viability - LYMP2-021 (AID 974)
Procedure, shortened: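 Loss of cellular ATP, measured with a luciferase-based CellTiter-Glo readout, serves as the toxicity signal in human lymphoblastoid cells treated for 24 hours at 37 C. Potency is reported as AC50 from a standard Hill model.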

[10] = Cell Viability - LYMP2-023 (AID 975)
Procedure, shortened: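 Steps: seed 2500 human lymphoblastoid cells per well, incubate 5 hr at 37 C, add compound for 24 hr at 37 C, add CellTiter-Glo, hold 30 min at room temperature, read luminescence. AC50 derived by Hill modelling.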

[11] = Cell Viability - LYMP2-025 (AID 976); also: series mostly up to about 92 µM
Procedure, shortened: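 Acute cytotoxicity is scored as a concentration-dependent fall in intracellular ATP, measured by luciferase luminescence, in human lymphoblastoid LYMP2-025 cells exposed to compound for 24 hours at 37 C. AC50 values come from standard Hill fits.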

[12] = Cell Viability - LYMP2-002 (AID 977);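 also: series mostly up to about 92 µM; compound exposure lasted 24 h at 37 °C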
Procedure, shortened: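 Human lymphoblastoid cells, 2500/well, complete medium; 5 h 37 C settle; compound 24 h 37 C; CellTiter-Glo, 30 min RT; luminescence. Decrease in ATP = cytotoxicity; AC50 via Hill equation.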

[13] = Cell Viability - LYMP2-006 (AID 978); also: series mostly up to about 92 µM; nearly all actives have a fitted effect of over 60% in size
Procedure, shortened: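 Cells are seeded at 2500 per well and rested 5 hr at 37 C. Compounds are added across a concentration series for 24 hr at 37 C, after which ATP is quantified by luciferase luminescence.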

[14] = Cell Viability - LYMP2-007 (AID 979);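 also: cells exposed to compound for 24 h before reading; nearly all actives have a fitted effect of over 60% in size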
Procedure, shortened: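 Cells are seeded at 2500 per well and rested 5 hr. Compounds are then added over a concentration series for 24 hr at 37 C. CellTiter-Glo is added for 30 min at room temperature before luminescence reading.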

[15] = Cell Viability - LYMP2-008 (AID 980); also: nearly all actives have a fitted effect of over 60% in size
Procedure, shortened: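 Cells seeded at 2500/well and rested 5 hr at 37 C; compounds added over a concentration range and incubated 24 hr at 37 C; CellTiter-Glo added, 30 min at room temperature; luminescence read and AC50 fitted with Hill model.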

[16] = Cell Viability - LYMP2-010 (AID 981); also: nearly all actives have a fitted effect of over 55% in size
Procedure, shortened: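 Steps: seed 2500 LYMP2-010 cells per well; incubate 5 hr at 37 C; add compound; incubate 24 hr at 37 C; add CellTiter-Glo, wait 30 min at room temperature; read luminescence. Concentration-response fitted to Hill equation for AC50.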

[17] = Cell Viability - LYMP2-012 (AID 982)
[18] = Cell Viability - LYMP2-014 (AID 983); also: series mostly up to about 92 µM; nearly all actives have a fitted effect of over 50% in size
Procedure, shortened: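 Cells are plated at 2500/well and left 5 hr at 37 C. Compounds are added across a concentration range and incubated 24 hr at 37 C in complete medium. CellTiter-Glo is added, and luminescence is read after 30 min at room temperature.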

[19] = Cell Viability - LYMP2-016 (AID 984); also: nearly all actives have a fitted effect of over 55% in size
Procedure, shortened: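 Cells were seeded at 2500 per well and rested 5 hr before a 24 hr compound exposure at 37 C. Viability was then gauged as cellular ATP by luciferase luminescence, with AC50 values fitted to the Hill equation.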

[20] = Cell Viability - LYMP2-018 (AID 985); also: nearly all actives have a fitted effect of over 50% in size
Procedure, shortened: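 Seed 2500 lymphoblastoid cells per well, incubate 5 hr at 37 C, add compound and incubate 24 hr at 37 C, add CellTiter-Glo, wait 30 min at room temperature, then read luminescence.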

Measured: Potency

CCC1CO1 (stereo not given)
inactive: all assays above

O=c1[nH][nH]c(=O)c2cc([N+](=O)[O-])ccc12
inactive: all assays above

NC(=S)NNC(N)=S
inactive: all assays above

Cc1ccco1
inactive: all assays above

Cc1c(C(=O)O)cccc1[N+](=O)[O-]
inactive: all assays above

CC(=O)CCc1ccccc1
inactive: all assays above

Fc1ccccc1
inactive: all assays above

BrC/C=C/CBr
inactive: all assays above

CCCCCO
inactive: all assays above

NC(=O)CCCCC(N)=O
inactive: all assays above

NC(=O)c1ccccc1[N+](=O)[O-]
inactive: all assays above

OC(CCl)CCl
inactive: all assays above

CCCOCC(C)OCC(C)O (stereo not given)
inactive: all assays above

C=CCn1c(=O)n(CC=C)c(=O)n(CC=C)c1=O
inactive: all assays above

Cc1cccc(C)c1[N+](=O)[O-]
inactive: all assays above

O=C(O)c1ccccc1Cl
inactive: all assays above

CCOC(=O)C(C)C(C)=O (stereo not given)
inactive: all assays above

CCC=O
inactive: all assays above

Nc1nc(CC(=O)O)cs1
inactive: all assays above

Cc1ccc(C(C)(C)C)cc1
inactive: all assays above

CCCCC(CC)COC(=O)CCCCC(=O)OCC(CC)CCCC (stereo not given)
inactive: all assays above

O=C(O)c1ccc(C(=O)O)cc1
inactive: all assays above

CCCCCCCCCCCCOCC1CO1 (stereo not given)
inactive: all assays above

O=[N+]([O-])c1ccc(Cl)cc1Cl
inactive: all assays above

COCCOC(=O)c1ccccc1C(=O)OCCOC
inactive: all assays above

CC=C(Cl)Cl
inactive: all assays above

CCCCC(CC)CO (stereo not given)
inactive: all assays above

CCCCOCCOCCOCCCC
inactive: all assays above

CNc1ccccc1
inactive: all assays above

Cc1c(N)cccc1[N+](=O)[O-]
inactive: all assays above

O=C(Cl)c1cccc([N+](=O)[O-])c1
inactive: all assays above
